{"source": "ChEMBL document CHEMBL3433997", "about": "“St. Jude Leishmania screening dataset” (2016)"}
{"molecular_target": "Solute carrier family 2, facilitated glucose transporter member 1 (Homo sapiens) (UniProt P11166)", "sequence (P11166 whole entry)": "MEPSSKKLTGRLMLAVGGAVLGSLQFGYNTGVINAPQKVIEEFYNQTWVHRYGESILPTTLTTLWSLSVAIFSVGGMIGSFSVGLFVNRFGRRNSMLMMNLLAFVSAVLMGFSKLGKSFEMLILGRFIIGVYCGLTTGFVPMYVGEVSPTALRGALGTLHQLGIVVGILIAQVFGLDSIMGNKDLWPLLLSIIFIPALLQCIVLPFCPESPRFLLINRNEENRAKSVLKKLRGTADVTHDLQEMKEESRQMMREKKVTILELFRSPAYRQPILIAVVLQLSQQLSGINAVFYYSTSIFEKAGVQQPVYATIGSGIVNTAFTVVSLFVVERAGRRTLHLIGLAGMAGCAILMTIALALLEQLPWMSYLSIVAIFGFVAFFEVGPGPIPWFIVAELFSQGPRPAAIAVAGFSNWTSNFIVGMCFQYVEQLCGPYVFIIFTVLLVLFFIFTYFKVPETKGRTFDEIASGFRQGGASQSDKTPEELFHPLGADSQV", "assay": "ST_JUDE_LEISH: Cytotoxicity at 2uM final concentration against transgenic Leishmania Mexicana promastigotes LmGLUT1 that are glucose transport deficient and complemented with the human glucose transporter GLUT1. Activity is measured by DNA content using SYBR green in vitro", "assay_type": "functional", "units": {"inhibition": "%"}}
{"smiles": "CCCCN(C(=O)c1ccccc1Cl)c1nnc(-c2ccccc2C)s1", "inhibition": -1.28}
{"smiles": "O=C(NC1CC1)c1ccc(N2CCCC(COc3ccccc3F)C2)nc1", "note": "(centres undefined)", "inhibition": 2.73}
{"smiles": "COc1ccc2ncn(-c3ccc(C(N)=O)c(OCc4ccccc4C(F)(F)F)c3)c2c1", "inhibition": -0.54}
{"smiles": "Cc1ccc(Cn2ncc(N3CCC(N)CC3)c(Cl)c2=O)cc1NC(=O)Nc1ccc(-c2ccccc2)cc1", "inhibition": 14.2}
{"smiles": "COc1cc2ccccc2c(CON2C(=N)N=C(N)NC2(C)C)c1OC", "inhibition": 2.53}
{"smiles": "Cc1cccc2nc(-c3ccc(-c4cccc(NC(=O)NCc5cccc(F)c5)c4)s3)[nH]c12", "inhibition": -1.66}
{"smiles": "COc1ccc2nc3cc(Cl)ccc3c(NCCN3CCN(C)CC3)c2c1", "inhibition": 4.56}
{"smiles": "O=[N+]([O-])c1cccc(S(=O)(=O)N2CCN(CC(O)COc3ccc(-c4ccccc4)cc3)CC2)c1", "note": "(centres undefined)", "inhibition": 1.04}
{"smiles": "CC(C)NCc1ccc(-c2ccc(NC(=O)c3ccc(Cl)cc3)cc2)cc1", "inhibition": 19.7}
{"smiles": "CC1CNC(c2cccc(NC(=O)Nc3cccc(C4=NC(C)CN4)c3)c2)=N1", "note": "(centres undefined)", "inhibition": 6.32}
{"smiles": "COC(=O)C(=C(C)C)N1C(=O)[C@@H](NC(=O)OCc2ccccc2)[C@H]1SS[C@@H]1[C@H](NC(=O)OCc2ccccc2)C(=O)N1C(C(=O)OC)=C(C)C", "inhibition": -2.06}
{"smiles": "O=C(Nc1cccc(-c2ccc(CN3CCNCC3)cc2)c1)c1cccc(Cl)c1", "inhibition": -0.47}
{"smiles": "Cc1cccc2nc(-c3cccc(-c4cccc(NC(=O)CCc5c[nH]cn5)c4)c3)[nH]c12", "inhibition": 0.79}
{"smiles": "Cc1noc(C)c1-c1cccc(CNCc2cccc(-c3csc(-c4nc5ccccc5[nH]4)c3)c2)c1", "inhibition": 2.13}
{"smiles": "COc1ccc(NS(=O)(=O)c2ccc(C(=O)Nc3ccc(OC(F)(F)F)cc3)cc2)cc1N1CCN(CC2CC2)CC1", "inhibition": 6.41}
{"smiles": "CCCNCc1ccc(-c2ccc(CN(CCOC)C(=O)Cc3cccnc3)cc2)nc1", "inhibition": 0.25}
{"smiles": "Cc1ccc(CNC(=O)c2cc3c(=O)n4ccccc4nc3n(CCCN3CCOCC3)c2=N)cc1", "inhibition": 8.03}
{"smiles": "CC(C)CCn1c(Sc2ccc(C#N)c([N+](=O)[O-])c2)nnc1-c1ccc(N(C)C)cc1", "inhibition": 0.76}
{"smiles": "CN(Cc1ccccc1)C1CCN(c2cc(NC(=O)c3cccc(F)c3)ccn2)CC1", "inhibition": 6.87}
{"smiles": "O=C(Nc1cccc(CN2CCN(C(=O)c3cccs3)CC2)c1)c1cccs1", "inhibition": 2.53}
{"smiles": "COc1ccc2nc(/N=C3\\NC(c4ccccn4)(c4ccccn4)C(=O)N3C)[nH]c2c1", "inhibition": 11.7}
{"smiles": "CC1CN(CC(O)Cn2c3ccc(Br)cc3c3cc(Br)ccc32)CC(C)O1", "note": "(centres undefined)", "inhibition": 2.95}
{"smiles": "CCCC(C)Nc1nc(C)cc(N[C@@H](Cc2ccccc2)C(=O)NCc2ccc(C)cc2)n1", "note": "(some centres undefined)", "inhibition": 9.97}
{"smiles": "COc1cc(C=CC(=O)N2CCN(Cc3cccc(C)c3)CC2)ccc1OCc1c(C)noc1C", "inhibition": 8.31}
{"smiles": "O=C(Nc1ccc(OC2CCN(Cc3ccc(F)cc3)CC2)cc1)c1cccs1", "inhibition": -0.82}
{"smiles": "CCCOc1ccc(C(F)(F)F)cc1NC(=O)c1nc2nc(C)cc(C)n2n1", "inhibition": 6.01}
{"smiles": "Cc1ccc(NS(=O)(=O)c2ccc(C(C)N3CCC(N4CCCCC4)CC3)cc2)cc1C", "note": "(centres undefined)", "inhibition": -2.42}
{"smiles": "CCCCCCNC(=O)C1Cc2c([nH]c3ccc(Br)cc23)C2(CCN(CCc3ccccc3)CC2)N1", "note": "(centres undefined)", "inhibition": 13.8}
{"smiles": "CN(c1ccc(NC(=O)c2ccc(F)cc2)cc1)C1CCN(Cc2cccc(F)c2)C1", "note": "(centres undefined)", "inhibition": 1.66}
{"smiles": "COc1ccc(-c2nonc2NC(=O)c2cccc(Cl)c2)cc1OC", "inhibition": 4.3}
{"smiles": "O=C(NCc1cccc(F)c1)Nc1cccc(-c2ccc(-c3nc4cc(C(F)(F)F)ccc4[nH]3)cc2)c1", "inhibition": 0.26}
{"smiles": "N#Cc1ccc(N/C(=N\\c2cccc(Cl)c2Cl)NC2Cc3ccccc3C2)c(O)c1", "inhibition": 2.33}
{"smiles": "COc1ccc2ccc(F)c(CC(=O)N3CCOC(CNCc4cccc(-c5ccsc5)n4)C3)c2n1", "note": "(centres undefined)", "inhibition": 6.96}
{"smiles": "Cc1noc(C)c1-c1cccc(CNCc2cccc(-c3cccc(-c4nc5cc(F)ccc5[nH]4)c3)c2)c1", "inhibition": -2.23}
{"smiles": "CN1CCC(N(Cc2ccc(-c3cnc(NCc4ccccc4)nc3)cc2)S(=O)(=O)c2ccccc2)CC1", "inhibition": 14}
{"smiles": "COc1ccc(NC(=O)/C=C/c2ccc(-c3ccc(-c4noc(C)n4)cc3)cc2)cc1OCCN(C)C", "inhibition": -0.19}
{"smiles": "O=C(Nc1cccc(C(F)(F)F)c1)c1cccc(S(=O)(=O)NCC2CCCN2CC2CCCCC2)c1", "note": "(centres undefined)", "inhibition": 5.37}
{"smiles": "O=C(Nc1ccc2c(c1)CCC2)c1cnc(N2CCN(c3ccncc3)CC2)c(Cl)c1", "inhibition": 54.2}
{"smiles": "COc1ccc2nc3cc(Cl)ccc3c(NCCO)c2c1", "inhibition": 2.8}
